Experimental data as given in PubChem BioAssay (NCI).
This is part of a sample that, as a whole, favours compounds with a hit. Of some 79,000 tested, about 15% had one in any assay. Values without a mark were called inactive. Calls of active or inactive are those of the source. No stated cut-off is given here; in the data, active means growth inhibition above about 70%; inactive means the rest. Where a SMILES comes first, the peptide text is derived from it. Bridges are numbered along the chain shown (N, C = ends). Roman numbers before positions name the chains, in order. [ ]: non-standard residue; d: D form. The star is where a group is joined. Quinoxaline2carbonyl = O=C(c1cnc2ccccc2n1)*; NMeV = CN[CH](C(=O)O)C(C)C; NMeC = CN[CH](CS)C(=O)O

Legend:
[1] = NCI Yeast Anticancer Drug Screen. Data for the rad50 strain (AID 155);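 further: 0% = growth of vehicle-only cultures of the same strain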; details: S. cerevisiae rad50 strain growth inhibition; at 50.0 µM; stronger effect = higher value
Procedure, shortened: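 Genetically altered yeast (DNA repair pathway); compound treatment; growth inhibition vs vehicle ctrl.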

[2] = NCI Yeast Anticancer Drug Screen. Data for the mec2-1 strain (AID 157); details: S. cerevisiae mec2-1 strain, at 50.0 µM, stronger effect = higher value
Procedure, shortened: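 Each compound was tested on mec2-1 yeast, a strain altered in DNA damage repair or cell cycle control. Growth inhibition is reported relative to vehicle.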

[3] = NCI Yeast Anticancer Drug Screen. Data for the sgs1 mgt1 strain (AID 161);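 further: 0% = growth of cultures given vehicle only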; details: S. cerevisiae sgs1 mgt1 strain, at 50.0 µM, stronger effect = higher value
Procedure, shortened: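 Genetically altered yeast, compound exposure, growth inhibition relative to vehicle.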

[4] = NCI Yeast Anticancer Drug Screen. Data for the cln2 rad14 strain (AID 165);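 further: 0% = growth equal to vehicle treated cultures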; details: S. cerevisiae cln2 rad14 strain, at 50.0 µM, stronger effect = higher value
Procedure, shortened: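 Test compounds were added to cln2 rad14 yeast cultures; inhibition of growth was then determined by comparison with vehicle treatment.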

[5] = NCI Yeast Anticancer Drug Screen. Data for the bub3 strain (AID 167); details: S. cerevisiae bub3 mutant strain, at 50.0 µM, stronger effect = higher value
Procedure, shortened: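 Yeast carrying a defined mutation is treated with each compound, and growth is compared with that of vehicle-exposed cells to give inhibition.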

[6] = NCI Yeast Anticancer Drug Screen. Data for the mlh1 rad18 strain (AID 175); details: S. cerevisiae mlh1 rad18 strain growth inhibition; at 50.0 µM; stronger effect = higher value
Procedure, shortened: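 Inhibition values reflect reduced growth of mutant yeast versus vehicle-treated controls following compound exposure; the mutations affect DNA damage repair.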

## CCOC(OCC)c1ccc(C(F)(F)F)cc1.[C-]#[O+].[C-]#[O+].[C-]#[O+].[Cr]
[1]
  growth inhibition: 14.2%
[2]
  growth inhibition: 0.8%
[3]
  growth inhibition: 25.8%
[4]
  growth inhibition: 4.85%
[5]
  growth inhibition: 20.4%
[6]
  growth inhibition: 26.2%

## O=CNC(CSC(c1ccccc1)c1ccccc1)C(=O)O (stereo not drawn)
[1]
  growth inhibition: 0.25%
[2]
  growth inhibition: -5.55%
[3]
  growth inhibition: -10.9%
[4]
  growth inhibition: -26.4%
[5]
  growth inhibition: 20.2%
[6]
  growth inhibition: 4.4%

## CCCOP1(=O)C=C(O)C(Cl)=C(C)C1 (stereo not drawn)
[1]
  growth inhibition: -32.5%
[2]
  growth inhibition: -15.4%
[3]
  growth inhibition: -42.8%
[4]
  growth inhibition: -12.8%
[5]
  growth inhibition: -19.4%
[6]
  growth inhibition: -46.8%

## Nc1ccn(C2OC(COP(=O)(O)Oc3ccccc3)C(O)C2O)c(=O)n1 (stereo not drawn)
[1]
  growth inhibition: 11.1%
[2]
  growth inhibition: -11.8%
[3]
  growth inhibition: 17.8%
[4]
  growth inhibition: 4%
[5]
  growth inhibition: 5.2%
[6]
  growth inhibition: 11.3%

## CC1NC(=O)C(NC(=O)c2cnc3ccccc3n2)COC(=O)C(C(C)C)N(C)C(=O)C2CSSCC(C(=O)N(C)C(C(C)C)C(=O)OCC(NC(=O)c3cnc4ccccc4n3)C(=O)NC(C)C(=O)N2C)N(C)C1=O (stereo not drawn) (I: Quinoxaline2carbonyl-SA[NMeC][NMeV] / II: Quinoxaline2carbonyl-SA[NMeC][NMeV]; ester I:1-II:C, I:C-II:1; disulfide I:3-II:3; configuration not given here)
[1]
  growth inhibition: 87.3% (active)
[2]
  growth inhibition: 90.5% (active)
[3]
  growth inhibition: 90% (active)
[4]
  growth inhibition: 86.7% (active)
[5]
  growth inhibition: 88.2% (active)
[6]
  growth inhibition: 89.7% (active)

## NC(=O)OC(CCl)CCl
[1]
  growth inhibition: 35.2%
[2]
  growth inhibition: -10.1%
[3]
  growth inhibition: -9%
[4]
  growth inhibition: -13.3%
[5]
  growth inhibition: -10%
[6]
  growth inhibition: -4.3%

## CCOP(=O)(OCC)/C(C#N)=C/C=C/c1ccco1
[1]
  growth inhibition: 2.65%
[2]
  growth inhibition: -21.3%
[3]
  growth inhibition: -30.7%
[4]
  growth inhibition: 4.2%
[5]
  growth inhibition: -40.1%
[6]
  growth inhibition: 1.8%

## C[C@]12CC[C@@H](O)C[C@H]1[C@@H](O)C[C@@H]1[C@@H]2CC[C@]2(C)C(=O)CC[C@@H]12
[1]
  growth inhibition: -17.4%
[2]
  growth inhibition: -4.35%
[3]
  growth inhibition: 3.05%
[4]
  growth inhibition: -17.1%
[5]
  growth inhibition: 25.7%
[6]
  growth inhibition: -11.1%

## C[N+]1(CCCl)CCc2ccc([N+](=O)[O-])cc2C1 (stereo not drawn)
[1]
  growth inhibition: -36.9%
[2]
  growth inhibition: -35.5%
[3]
  growth inhibition: 6.95%
[4]
  growth inhibition: 0.8%
[5]
  growth inhibition: 9.3%
[6]
  growth inhibition: -13.8%

## CC(=O)Nc1ccc2c(c1)C(=O)c1cc(NC(C)=O)ccc1-2
[1]
  growth inhibition: 24.4%
[2]
  growth inhibition: -10.1%
[3]
  growth inhibition: -13.6%
[4]
  growth inhibition: 1.55%
[5]
  growth inhibition: -2.75%
[6]
  growth inhibition: -7.5%

## c1cc2c(cc1NC1=NCCO1)CCC2
[1]
  growth inhibition: 3.65%
[2]
  growth inhibition: 4.65%
[3]
  growth inhibition: 2.75%
[4]
  growth inhibition: -31.6%
[5]
  growth inhibition: 8.6%
[6]
  growth inhibition: -0.65%

## CCN(CC)c1ccc([P+](=O)O)cc1
[1]
  growth inhibition: 6.45%
[2]
  growth inhibition: -9.45%
[3]
  growth inhibition: -9.4%
[4]
  growth inhibition: -27.6%
[5]
  growth inhibition: -7.4%
[6]
  growth inhibition: -8.4%

## CCOP(=O)(OCC)N1C(C)C1C (stereo not drawn)
[1]
  growth inhibition: -0.05%
[2]
  growth inhibition: 2.8%
[3]
  growth inhibition: 17.6%
[4]
  growth inhibition: -8.3%
[5]
  growth inhibition: 4.25%
[6]
  growth inhibition: -4.75%

## O=NN1CCCCCC1C(=O)O (stereo not drawn)
[1]
  growth inhibition: -22.1%
[2]
  growth inhibition: 1%
[3]
  growth inhibition: -20.9%
[4]
  growth inhibition: -24.7%
[5]
  growth inhibition: 2.7%
[6]
  growth inhibition: -0.25%

## c1ccc(NC2CCN(C3(c4ccccc4)CCCCC3)CC2)cc1
[1]
  growth inhibition: -17.9%
[2]
  growth inhibition: -6.8%
[3]
  growth inhibition: -6.85%
[4]
  growth inhibition: -45.6%
[5]
  growth inhibition: -1.75%
[6]
  growth inhibition: -8.1%

## O=C(CCC1C(=O)NC(=S)NC1=O)c1ccc2ccccc2c1
[1]
  growth inhibition: 14.7%
[2]
  growth inhibition: 17.8%
[3]
  growth inhibition: -12.2%
[4]
  growth inhibition: 5.3%
[5]
  growth inhibition: -7.95%
[6]
  growth inhibition: -8.15%

## COc1cc2c(cc1O)CC1c3c(cc(O)c(OC)c3-2)CCN1C (stereo not drawn)
[1]
  growth inhibition: 1.55%
[2]
  growth inhibition: -8.45%
[3]
  growth inhibition: -10.8%
[4]
  growth inhibition: -15.8%
[5]
  growth inhibition: -26.1%
[6]
  growth inhibition: 2.85%

## CCOC(=O)C(CC)(CC)C(=O)OCC
[1]
  growth inhibition: -18.9%
[2]
  growth inhibition: -2.3%
[3]
  growth inhibition: -29.6%
[4]
  growth inhibition: -38%
[5]
  growth inhibition: -12.4%
[6]
  growth inhibition: 4%

## COc1cc(CC(N)c2ccccc2)ccc1O (stereo not drawn)
[1]
  growth inhibition: -7.65%
[2]
  growth inhibition: 2.45%
[3]
  growth inhibition: 11.8%
[4]
  growth inhibition: -20.8%
[5]
  growth inhibition: 2.1%
[6]
  growth inhibition: -18.8%

## CC1(Cl)C(=O)NC(=O)NC1O (stereo not drawn)
[1]
  growth inhibition: 4.45%
[2]
  growth inhibition: 2.5%
[3]
  growth inhibition: 12.2%
[4]
  growth inhibition: 20.4%
[5]
  growth inhibition: 0.1%
[6]
  growth inhibition: 19.1%

## S=C(N/N=C\c1cccc(I)c1)NC1CN2CCC1CC2 (stereo not drawn)
[1]
  growth inhibition: 19.1%
[2]
  growth inhibition: 3.25%
[3]
  growth inhibition: 14.4%
[4]
  growth inhibition: 14.8%
[5]
  growth inhibition: 3.2%
[6]
  growth inhibition: 13.9%

## CC(C)=CCC/C(C)=N\N=C(N)N
[1]
  growth inhibition: 5.35%
[2]
  growth inhibition: -8.65%
[3]
  growth inhibition: -13.2%
[4]
  growth inhibition: -20.5%
[5]
  growth inhibition: -2.8%
[6]
  growth inhibition: -15.6%

## CC(=O)[CH-]C(C)=O.F[P-](F)(F)(F)(F)F.[Co+3].[NH-]CC[NH-].[NH-]CC[NH-]
[1]
  growth inhibition: -1.2%
[2]
  growth inhibition: -15.4%
[3]
  growth inhibition: -12.2%
[4]
  growth inhibition: -29.9%
[5]
  growth inhibition: -4.35%
[6]
  growth inhibition: -5.35%

## C=C(C)C1(CCC)C(=O)NC(=S)NC1=O
[1]
  growth inhibition: 23.4%
[2]
  growth inhibition: 19.7%
[3]
  growth inhibition: 17.6%
[4]
  growth inhibition: 25.6%
[5]
  growth inhibition: 4.35%
[6]
  growth inhibition: 22.4%

## CC1OC(O[C@@H]2C=C3CC[C@@H]4[C@H](CC[C@]5(C)[C@@H](c6ccc(=O)oc6)CC[C@]45O)[C@@]3(C)CC2)C(O)C(OC2OC(CO)C(O)C(O)C2O)C1O (stereo partly drawn)
[1]
  growth inhibition: 25.7%
[2]
  growth inhibition: 5.65%
[3]
  growth inhibition: -1.6%
[4]
  growth inhibition: 10.8%
[5]
  growth inhibition: 14.1%
[6]
  growth inhibition: 8.6%

## O=C(O)C(O)(c1ccccc1)c1ccco1 (stereo not drawn)
[1]
  growth inhibition: 12.8%
[2]
  growth inhibition: 1.8%
[3]
  growth inhibition: -5.25%
[4]
  growth inhibition: 21.3%
[5]
  growth inhibition: -28.9%
[6]
  growth inhibition: 12.7%

## O=c1[nH]c(=O)n(Cl)c(=O)n1Cl
[1]
  growth inhibition: 16.4%
[2]
  growth inhibition: 23.1%
[3]
  growth inhibition: 14.2%
[4]
  growth inhibition: 6.2%
[5]
  growth inhibition: 31%
[6]
  growth inhibition: 21.9%

## Nc1ccc(C(=O)N/N=C/c2ccc(N(CCBr)CCBr)cc2)cc1
[1]
  growth inhibition: 42.9%
[2]
  growth inhibition: 22.4%
[3]
  growth inhibition: 25.5%
[4]
  growth inhibition: 1.95%
[5]
  growth inhibition: 5.3%
[6]
  growth inhibition: 54.2%

## CCOC(=O)C12CCC(=O)C=C1CN(C)CC2 (stereo not drawn)
[1]
  growth inhibition: -2.25%
[2]
  growth inhibition: 0.1%
[3]
  growth inhibition: -3.3%
[4]
  growth inhibition: -17.1%
[5]
  growth inhibition: -13.2%
[6]
  growth inhibition: 0.8%

## CC(CCl)N1CCCCCC1 (stereo not drawn)
[1]
  growth inhibition: -14.3%
[2]
  growth inhibition: -16.8%
[3]
  growth inhibition: 8%
[4]
  growth inhibition: -20.8%
[5]
  growth inhibition: 5.3%
[6]
  growth inhibition: -6.8%

## N#CCC(N)C(=O)O (stereo not drawn)
[1]
  growth inhibition: 0.7%
[2]
  growth inhibition: -11.1%
[3]
  growth inhibition: -11.8%
[4]
  growth inhibition: -34.4%
[5]
  growth inhibition: -9.2%
[6]
  growth inhibition: 8.65%

## C/C(=N\N=C(N)N)C(CN(C)C)C(c1ccccc1)c1c(O)c2ccccc2oc1=O (stereo not drawn)
[1]
  growth inhibition: 25.6%
[2]
  growth inhibition: 23.4%
[3]
  growth inhibition: -4.45%
[4]
  growth inhibition: 13.8%
[5]
  growth inhibition: -1.5%
[6]
  growth inhibition: 16.8%

## CCOC(=O)/C=C1/C=C(C)CC(C)(C)C1 (tested in a mixture with another compound)
[1]
  growth inhibition: -0.3%
[2]
  growth inhibition: -58.7%
[3]
  growth inhibition: -9.1%
[4]
  growth inhibition: -40.5%
[5]
  growth inhibition: 19%
[6]
  growth inhibition: 1.7%

## NCCN.O=C([O-])[O-].O=C([O-])[O-].[Co+3].[K+]
[1]
  growth inhibition: 1.5%
[2]
  growth inhibition: 4.6%
[3]
  growth inhibition: 5.2%
[4]
  growth inhibition: 13.2%
[5]
  growth inhibition: -8.9%
[6]
  growth inhibition: -5.55%

## O=C1CC2(CCNCC2)C(=O)N1N1CCCCC1
[1]
  growth inhibition: -2.5%
[2]
  growth inhibition: 12%
[3]
  growth inhibition: 5.9%
[4]
  growth inhibition: 7.15%
[5]
  growth inhibition: 1.45%
[6]
  growth inhibition: 5.4%

## ClCCN(CCCl)c1cc(Cl)ccc1Oc1ccccc1
[1]
  growth inhibition: -35.8%
[2]
  growth inhibition: -4.3%
[3]
  growth inhibition: 1.25%
[4]
  growth inhibition: -42%
[5]
  growth inhibition: 18.9%
[6]
  growth inhibition: -1.55%

## CC1(C)C(=O)CC[C@@]2(C)C1=CC[C@@H]1[C@@H]2CC[C@@]2(C)[C@H]1CC[C@]2(C)O
[1]
  growth inhibition: 5.75%
[2]
  growth inhibition: -14.8%
[3]
  growth inhibition: 11.6%
[4]
  growth inhibition: -21%
[5]
  growth inhibition: 3.8%
[6]
  growth inhibition: 7.05%

## Nc1nnnn1CCO
[1]
  growth inhibition: -4.7%
[2]
  growth inhibition: -13%
[3]
  growth inhibition: -17%
[4]
  growth inhibition: 6.4%
[5]
  growth inhibition: -13.1%
[6]
  growth inhibition: -13.1%
